29 compounds from PubChem BioAssay AID2590 (National Center for Advancing Translational Sciences (NCATS), 2010) can be followed below.

Values joined by “and” are separate entries in the source; they are usually repeats but may differ in a detail not shown here. Equal entries are not always repeated. Inconclusive results are not listed. A number with no mark means an inactive call. Active and inactive are the calls of the source. Calls follow the shape of the dose curve; as a rule, active = well fitted curve in the direction sought with a large enough effect; inconclusive = small, poorly fitted or top-dose-only effect, or another doubt; inactive = no such curve, though single readings can be large or run the other way.
Potency is read from the fitted curve at half-maximal effect.

Sequence of Lysosomal acid glucosylceramidase (Homo sapiens) (P04062 whole entry N409S): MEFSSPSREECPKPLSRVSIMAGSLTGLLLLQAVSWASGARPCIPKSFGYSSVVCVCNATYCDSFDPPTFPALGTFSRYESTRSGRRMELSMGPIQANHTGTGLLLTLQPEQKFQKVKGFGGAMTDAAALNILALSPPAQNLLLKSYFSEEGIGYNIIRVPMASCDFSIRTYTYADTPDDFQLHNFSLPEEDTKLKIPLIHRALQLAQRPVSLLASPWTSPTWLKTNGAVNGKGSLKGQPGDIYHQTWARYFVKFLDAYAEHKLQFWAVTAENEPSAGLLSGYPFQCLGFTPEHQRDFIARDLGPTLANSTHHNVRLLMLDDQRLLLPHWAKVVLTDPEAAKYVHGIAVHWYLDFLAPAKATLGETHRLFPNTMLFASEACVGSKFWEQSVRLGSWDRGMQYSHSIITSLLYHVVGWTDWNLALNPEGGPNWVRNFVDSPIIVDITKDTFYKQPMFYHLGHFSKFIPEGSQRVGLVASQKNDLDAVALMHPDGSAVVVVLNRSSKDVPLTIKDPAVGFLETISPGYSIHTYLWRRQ

The experiment has as its target Lysosomal acid glucosylceramidase (Homo sapiens) (UniProt P04062). Briefly: qHTS Assay for Inhibitors and Activators of N370S glucocerebrosidase as a Potential Chaperone Treatment of Gaucher Disease: Primary Screen Confirmation.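 As to Potency: enzyme source is Gaucher patient spleen homogenate not purified recombinant protein.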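 As to activity change, negative = inhibition: 0% = enzyme with DMSO and -100% = no enzyme basal signal.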 Conditions: N370S glucocerebrosidase enzyme activity, fluorogenic substrate; series mostly up to 54 µM; activity change, negative = inhibition: at the top concentration. Summed up: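 Patient-spleen homogenate carrying N370S GC (27 ug) in pH 5.0 citrate buffer with 0.01% Tween-20, 1 mM 4-methylumbelliferyl-beta-glucoside, 40 min at 37C; fluorescence 365/440 nm after NaOH/glycine stop; AC50 from Hill fits.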
On to `Cc1cc(C)cc(N(CC(=O)Nc2ccc(C(F)(F)F)cc2)S(=O)(=O)c2c(C)[nH]c(=O)[nH]c2=O)c1`, for which the Potency is 2.59 µM (active).
Consider `N#Cc1ccccc1S(=O)(=O)N1CCN(c2nc(-c3cccs3)nc3ccccc23)CC1`, for which the Potency is 2.25 µM (active) and 1.13 µM (active).
On to `COc1ccc(CN(CCCN)c2ccc(Br)cn2)cc1`, for which the “activity change, negative = inhibition” value is -27%.
`CC(=O)Nc1ccc(NC(=O)COc2ccccc2C(=O)Nc2cccc(Cl)c2Cl)cc1`: the “activity change, negative = inhibition” value was -7.21%.
Consider `CCOc1ccc(S(=O)(=O)N2CCN(c3nc(-c4ccccc4)nc4ccccc34)CC2)cc1`, for which the Potency is 4.11 µM (active).
Turning to `O=S(=O)(c1ccc2c(c1)OCCO2)N1CCN(c2nc(-c3cccs3)nc3ccccc23)CC1`, the Potency was 410 nM (active) and 450 nM (active).
In the case of `S=C(NCCCc1cnc[nH]1)NCCCN(Cc1ccc(Cl)cc1)c1ncc(Br)cn1`, the Potency is 1.79 µM (active).
As for `Cc1ccc(S(=O)(=O)N2CCN(c3nc(-c4ccc(CN5CCNCC5)s4)nc4ccccc34)CC2)cc1`, the Potency is 12.7 µM (active).
Take `N#C/C(=C\c1c(Oc2ccccc2Cl)nc2ccccn2c1=O)C(=O)NC1CCS(=O)(=O)C1` (centres undefined): the “activity change, negative = inhibition” value was 1.08%.
Regarding `CC(C)(C)C(=O)OCCNc1nc(-c2cccs2)nc2ccccc12`, the Potency was 1.46 µM (active).
For the compound `CN(CCCc1cnc[nH]1)C(=S)NCCCN(Cc1ccc(Cl)cc1)c1ccc(Br)cn1`, the Potency is 11.4 µM (active).
`O=S(=O)(c1ccc(F)cc1)N1CCN(c2nc(-c3ccc(F)cc3)nc3cc(Cl)ccc23)CC1`: the “activity change, negative = inhibition” value is -2.14%.
Regarding `O=C(Nc1ccccc1)Nc1ccccc1`, the Potency entry was “inactive”.
Turning to `CC(C)(C)c1cccc(S(=O)(=O)N2CCN(c3nc(-c4cccs4)nc4ccccc34)CC2)c1`, the Potency is 1.63 µM (active).
As to `Cc1ccc2nc(-c3ccc(SCC(=O)N4CCc5ccccc54)nc3)[nH]c2c1`, the Potency is 10 µM (active).
On to `Cc1cc(C)cc(N(CC(=O)Nc2cccc(C)c2C)S(=O)(=O)c2c(C)[nH]c(=O)[nH]c2=O)c1`, for which the Potency is 3.26 µM (active).
The same measure, in the same setting: then `O=C(c1ccc2c(c1)OCCO2)N1CCN(c2nc(-c3cccs3)nc3ccccc23)CC1`, with 3.66 µM (active).
With `Cc1ccc(S(=O)(=O)N2CCN(c3nc(C#N)nc4ccccc34)CC2)cc1`, the “activity change, negative = inhibition” value is -15.6%.
As to `Cc1ccc(S(=O)(=O)N2CCCN(c3nc(-c4cccs4)nc4ccccc34)CC2)cc1`, the Potency is 5.66 µM (active).
Take `O=S(=O)(c1ccc2c(c1)CCCC2)N1CCN(c2nc(-c3cccs3)nc3ccccc23)CC1`: the Potency is 0.713 µM (active).
Regarding `Cc1cccc(NC(=S)Nc2cccc(C)n2)n1`, the “activity change, negative = inhibition” value is 11.5%.
As for `S=C(NCCCc1cnc[nH]1)NCCCN(CCc1ccc(Cl)cc1)c1ccc(Br)cn1`, the Potency was 1.79 µM (active).
For the compound `O=S(=O)(c1cccc(Cl)c1)N1CCN(c2nc(-c3cccs3)nc3ccccc23)CC1`, the Potency was 1.6 µM (active) and 1.79 µM (active).
With `O=S(=O)(c1ccccc1C(F)(F)F)N1CCN(c2nc(-c3cccs3)nc3ccccc23)CC1`, the Potency is 0.41 µM (active).
The same measure, in the same setting: then `Cc1ccc(S(=O)(=O)N2CCN(c3nc(-c4cccs4)cc4ccccc34)CC2)cc1`, with 3.26 µM (active); and `N#Cc1cccc(S(=O)(=O)N2CCN(c3nc(-c4cccs4)nc4ccccc34)CC2)c1`, with 2.01 µM (active).
In the case of `CC(C)(C)C(=O)OCCNc1nc(-c2ccccc2)nc2ccccc12`, the Potency was 1.42 µM (active).
Consider `O=S(=O)(c1ccc(Cl)cc1)N1CCN(c2nc(-c3ccc(F)cc3)nc3cc(Cl)ccc23)CC1`, for which the “activity change, negative = inhibition” value is 1.27%.
For the compound `COc1cccc(NC(=O)CSc2nc3c(sc4ccccc43)c(=O)n2CCCN2CCCC2)c1`, the “activity change, negative = inhibition” value is -26.5%.
